Data from the supplement of paper PMC6555819.

Tests used:
Test in all cases: PBM binding z-score (relative to random genomic background probes); higher = stronger binding; sequences stand for … in GC…GCGATTGACAGCGTAGAATGAAGG
[1] = system: RARb homodimer (NR concentration 270 nM)
Procedure, shortened: (§1)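 Probes were double-stranded and carried 34-nt variable regions with direct-repeat seeds, single-nucleotide variants, half-site ablations and random human genomic background sequences, printed on custom Agilent 4×180K protein-binding microarrays. Arrays were incubated 1 h with ligand-free nuclear receptor dimers in PBS pH 7.4, 2% milk, 0.02% Triton X-100, 1 mM DTT, 0.2 mg/mL BSA and 0.4 mg/ml salmon testes DNA. Antibodies against each partner (one per run) detected binding, and scanned fluorescence was regression-normalized. Binding z-scores use the random background probes as reference.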

[2] = system: RARg:RXRa (NR concentration 270 nM, RXRa partner concentration 90 nM)
Procedure, shortened: as §1

[3] = system: RARg homodimer (NR concentration 270 nM)
Procedure, shortened: as §1

[4] = system: RXRa DBDmut IVT, anti-RXR (DBD mutation: RXRa K156A/R161A, NR concentration 90 nM)
Procedure, shortened: as §1

[5] = system: RXRa homodimer (NR concentration 180 nM)
Procedure, shortened: as §1

[6] = system: THRa:RXRa (NR concentration 90 nM, RXRa partner concentration 90 nM)
Procedure, shortened: as §1

[7] = system: THRa homodimer (NR concentration 90 nM)
Procedure, shortened: as §1

[8] = system: VDR homodimer (NR concentration 270 nM)
Procedure, shortened: as §1

Row | Sequence | PBM binding z-score [1] | PBM binding z-score [2] | PBM binding z-score [3] | PBM binding z-score [4] | PBM binding z-score [5] | PBM binding z-score [6] | PBM binding z-score [7] | PBM binding z-score [8]
1 | CCTCGGAGGACAACAGGAGGTCAGAGCGGCCAGA | 3.6 | 3.74 | 3.91 | 0.253 | 2.11 | 2.87 | 1.31 | 1.51
2 | ACTCGGCGGACAAAGGTCAGAGCTACGCCAGTGA | 4.19 | 5.15 | 4.72 | 0.437 | 4.46 | 2.39 | 0.00347 | 0.793
3 | ATAGAAAGGTCGACGAGGTGAGTATACACCGTTT | 2.88 | 3.98 | 3.86 | 1.03 | 4.18 | 3.62 | 0.52 | 1.1
4 | ACTAGTTGGTCAGCTGAGGTTACACACAATTCGG | 2.03 | 1.46 | 1.69 | 0.642 | 1.31 | 3.86 | 1.97 | 1.01
5 | ATCTATAGGTAACCAAGTTCAGTGAATGCCGAAC | 1.42 | 0.853 | 0.891 | 1.04 | 0.806 | 1.05 | 0.378 | 2.84
6 | TCTCGCAGGACACGAAAGGTCAGAGCTCGACATC | 4.29 | 4.42 | 4.47 | 1.05 | 4.07 | 3.42 | 0.878 | 0.759
7 | AGAACGAGGGCAATGAGTTGCTAGCACGGGTGGC | 0.949 | 0.847 | 1.24 | 1.67 | 0.545 | 0.677 | -0.316 | 1.49
